Compounds without any hit were thinned out: in the full panel of roughly 83,000, 20% have a hit.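 Single-concentration screen, 48 h exposure, 96-well plates. Endpoint: percent growth. Below 10 = active.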 The source made the active and inactive calls.
Legend:
Assay in all cases: NCI-60 one-dose screen, 48 h (100 = growth as untreated, 0 = no growth, -100 = all killed)
Settings in all cases: 10 µM
[1] = system: HT29 colon
[2] = system: SNB-75 CNS
[3] = system: SNB-19 CNS
[4] = system: U251 CNS
[5] = system: PC-3 prostate
[6] = system: SK-MEL-5 melanoma
[7] = system: UACC-62 melanoma
[8] = system: LOX IMVI melanoma
[9] = system: SK-MEL-28 melanoma

Measured: growth

CN(C)CCN=c1nc2c(c(N)n1-c1ccccc1)c(=S)n(-c1ccccc1)c(=S)n2-c1ccccc1
inactive: [2] 79% | [3] 26.1% | [5] 31%
active: [1] -35.7% | [4] 2.1% | [6] -98.8% | [7] -90.3% | [8] -61.4% | [9] -100%

O=S(=O)(NCCNc1nccc(-c2c(-c3ccc(F)cc3)nc3sccn23)n1)c1ccc2ccccc2c1
inactive: [1] 44.9% | [2] 79.3% | [3] 105% | [4] 71% | [5] 73.4% | [6] 69.2% | [7] 71.7% | [8] 71.3% | [9] 93%

O=C1OCC2=C1C(c1ccc(Cl)c(Cl)c1)c1cc3c(cc1N2CCO)OCCO3 (stereo not given)
inactive: [2] 30.3% | [3] 33.1% | [4] 18.2% | [5] 19.1% | [6] 29.9% | [7] 22.5% | [8] 44.3% | [9] 53%
active: [1] 2.95%

COc1ccc(Oc2nc(NC3CCCC3)nc(Sc3ccc(OC)cc3)n2)cc1
inactive: [1] 43.7% | [2] 75.3% | [3] 90.9% | [4] 44.4% | [5] 43% | [6] 45.7% | [7] 71.1% | [8] 72.6% | [9] 86%

O=C1OCC2=C1C(c1cccc(Cl)c1)c1cc3c(cc1N2CCO)OCCO3 (stereo not given)
active: [1] 2.11% | [4] 0.324% | [6] -8.57%
inactive: [2] 29.2% | [3] 37.4% | [5] 21.3% | [7] 27.9% | [8] 22.2% | [9] 57.7%

CCCCCCCCCCCCCCCCCCOCC(COCCOCC[N+]1(CCCCCC(=O)[O-])CCCC1)Oc1ncccn1 (stereo not given)
active: [2] 6.6% | [4] 8.23% | [5] 0.371%
inactive: [1] 22.7% | [3] 18.5% | [6] 45.3% | [7] 54.4% | [8] 39.9%

C/C(N)=C(\C#N)C(=O)c1ccccc1
inactive: [1] 105% | [2] 93.1% | [3] 107% | [4] 98.2% | [5] 98.2% | [6] 99.5% | [7] 109% | [8] 99.8% | [9] 108%

C#Cc1ccc(-n2c(/C=C/c3ccc4ccccc4n3)nc3ncccc3c2=O)cc1
active: [1] -61.4% | [2] -59.2% | [3] -0.995% | [4] -57.6% | [5] -28.6% | [6] -98.2% | [7] -65.3% | [8] -50.8% | [9] -52.8%

Cc1cc2c(C)c3cc(C)c(N)cc3nc2cc1N
inactive: [2] 21.8% | [3] 18.3% | [4] 14.9% | [6] 19.8% | [7] 24.2% | [9] 38.9%
active: [1] -25.5% | [5] 7.77% | [8] 4.46%

COc1ccc(-c2nc(-c3nc4ccc(OC)cc4[nH]3)cc3c2[nH]c2ccccc23)cc1
inactive: [1] 17.4% | [2] 67.3% | [3] 37.5% | [4] 14.3% | [5] 25.8% | [6] 49.9% | [7] 50% | [8] 27.2% | [9] 47.7%

O=C(Nc1cccc(-n2cc(-c3ccncc3)c(-c3ccc(O)c(Cl)c3)n2)c1)Nc1ccc(Cl)c(Cl)c1
active: [2] 7.7% | [4] -70.9% | [5] -7.87% | [6] -47% | [7] -43% | [8] -34.4% | [9] -21.5%
inactive: [1] 37.8% | [3] 38.2%

CCCCC(CCCCCC(CCCC)NCc1ccc2c(c1)OCO2)NCc1ccc2c(c1)OCO2 (stereo not given)
active: [1] -100% | [2] -100% | [3] -100% | [4] -95.3% | [5] -100% | [6] -100% | [7] -95.4% | [8] -96.8% | [9] -100%

S=C1SCC(c2ccccc2)S1 (stereo not given)
inactive: [1] 103% | [2] 92.2% | [3] 97.8% | [4] 95.5% | [5] 99.7% | [6] 103% | [7] 100% | [8] 103% | [9] 103%

O=C(Nc1cccc(-n2cc(-c3ccncc3)c(-c3ccc(O)c(Cl)c3)n2)c1)c1ccc(N2CCOCC2)c(C(F)(F)F)c1
inactive: [1] 12.4% | [2] 33.5% | [3] 67.9% | [5] 24.4% | [6] 40.9% | [7] 43.3% | [8] 21.1% | [9] 49.7%
active: [4] -13%

COc1cc(Cl)cc(-c2nn(-c3cccc(NC(=O)Nc4cc(C(F)(F)F)cc(C(F)(F)F)c4)c3)cc2-c2ccncc2)c1
inactive: [2] 11.3% | [3] 26.1%
active: [1] 3.93% | [4] -58% | [5] -6.27% | [6] -79.4% | [7] -21.2% | [8] -24% | [9] 6.55%

CNc1ncc(-c2ccc(C(F)(F)F)cc2)c(NC2CCCCCC2)n1
inactive: [1] 56.8% | [2] 90.9% | [3] 85.2% | [4] 58.9% | [5] 61.8% | [6] 74.8% | [7] 89.9% | [8] 85.8% | [9] 88%

COc1ccc(-c2nn(-c3cccc(NC(=O)Nc4ccc(Cl)c(C(F)(F)F)c4)c3)cc2-c2ccncc2)cc1Cl
active: [1] 2.78% | [4] -41.1% | [5] 2.84% | [7] -2.96%
inactive: [2] 25.6% | [3] 32.2% | [6] 14.7% | [8] 19.9% | [9] 23%

CC/C(C)=C(\C)C(=O)O
inactive: [1] 106% | [2] 94.5% | [3] 112% | [4] 105% | [5] 104% | [6] 103% | [7] 112% | [8] 92.7% | [9] 111%

O=C1/C(=C/c2ccc([N+](=O)[O-])o2)Oc2ccccc21
active: [1] -15.3% | [7] -55% | [8] -60.7%
inactive: [2] 74.7% | [3] 89.4% | [4] 47.5% | [5] 42.8% | [6] 55.7% | [9] 21.5%

Cc1ccc(CC#N)cc1C
inactive: [1] 110% | [2] 101% | [3] 94.6% | [4] 89.9% | [5] 164% | [6] 99.3% | [7] 103% | [8] 96.7% | [9] 137%

COc1cccc(C2C3=C(COC3=O)N(CCO)c3cc(OC)ccc32)c1 (stereo not given)
inactive: [2] 27.2% | [3] 33.3% | [4] 12.7% | [5] 26.9% | [7] 14.6% | [8] 23.9% | [9] 56.1%
active: [1] -8.66% | [6] -3.6%

Nc1ccc2c(c1)Cc1cc(N)c(Br)cc1-2
inactive: [1] 107% | [2] 67.1% | [3] 114% | [4] 108% | [5] 96.9% | [6] 97.8% | [7] 96.7% | [8] 96.8% | [9] 115%

CN(Cc1ccccc1)Cc1ccc([N+](=O)[O-])cc1I
inactive: [1] 93.8% | [2] 94.7% | [3] 91.6% | [4] 89.4% | [5] 90.5% | [6] 93.5% | [7] 94.2% | [8] 102% | [9] 97.1%

CN1CCC(CNc2cc(C3(C(=O)Nc4cc(C(=O)Nc5ccc(Cl)c(C(F)(F)F)c5)ccc4F)CC3)ncn2)CC1
inactive: [2] 23.1% | [7] 32.9%
active: [1] -26.6% | [3] -34.1% | [4] -37.5% | [5] -23% | [6] -95.4% | [8] -74.2% | [9] -54.7%

Nc1ncn([C@@H]2O[C@H](CO)[C@@H](O)[C@H]2O)c(=O)n1
inactive: [1] 19.9% | [2] 20.3% | [3] 46.6% | [4] 19.6% | [5] 31% | [6] 48.3% | [7] 12.5% | [9] 34.8%
active: [8] -9.93%

COc1ccc(-c2nn(-c3cccc(NC(=O)Nc4cc(C(F)(F)F)cc(C(F)(F)F)c4)c3)cc2-c2ccncc2)cc1Cl
active: [1] -17.4% | [2] 6.77% | [4] -75.5% | [5] -14.7% | [6] -37.6% | [7] 7.55% | [9] -5.48%
inactive: [3] 30.2% | [8] 12.9%

COc1cc(-c2cc(/C=C/C(=O)c3ccc(Cl)c(Cl)c3)[nH]n2)cc(OC)c1OC
inactive: [1] 58.3% | [2] 75.4% | [3] 68% | [4] 43.8% | [5] 55% | [6] 84.1% | [7] 81.6% | [8] 29.6% | [9] 96.1%

O=C1OCC2=C1C(c1cccc(Cl)c1)c1cc3c(cc1N2CCO)OCO3 (stereo not given)
active: [1] 4.61%
inactive: [2] 11.7% | [3] 37.8% | [4] 17.1% | [5] 25.2% | [6] 19% | [7] 22.2% | [8] 42.8% | [9] 51.3%

COc1cc2c(cc1OCCCN1CCN(c3ncnc4ccccc34)CC1)N=CC1CCCN1C2=O (stereo not given)
active: [2] -29.8% | [4] 1.3% | [5] -53% | [6] -95.7% | [7] -91.8% | [8] -39.4% | [9] -9.59%
inactive: [1] 12.3% | [3] 12%

Reference: PubChem BioAssay (NCI)
